From PubChem BioAssay
MEP2-GFP yeast: modulators of TOR pathway MEP2-GFP in S. cerevisiae; S. cerevisiae MEP2-GFP strain, flow cytometry GFP, 3 h; 100% = DMSO control level; GFP response vs DMSO, % at 10 µM; 330,000 compounds, 0.51% hits; AID 2016;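 active means GFP response versus DMSO above a set limit, roughly screen mean plus 3 SD, cut at about 180% in these data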;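 further: median GFP fluorescence of the barcode-gated MEP2-GFP cells per well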
LAP4 TOR yeast: alters LAP4-GFP fluorescence in TOR pathway yeast screen. S. cerevisiae LAP4-GFP multiplex, flow cytometry GFP, 3 h; median GFP as percent of DMSO wells. GFP response vs DMSO, % at 10 µM. 320,000 compounds, 0.34% hits. AID 2023;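 active means GFP response vs DMSO above a set limit, about the screen mean plus 3 SD, cut at about 150% in these data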
CIT2-GFP yeast: modulators of TOR pathway CIT2-GFP in S. cerevisiae. S. cerevisiae CIT2-GFP strain, flow cytometry, 3 h; 100 means same as DMSO wells. GFP response vs DMSO, % at 10 µM. 320,000 compounds, 0.065% hits;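 active means GFP response relative to DMSO above a set limit, near the screen mean plus 3 SD, cut at about 150% in these data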;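 further: ratio of well median GFP fluorescence to mean of DMSO wells on the plate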
Pemphigus Ab inh: blocks pemphigus antibody binding to human desmoglein-3 | P32926 | DSG3-coupled beads, scFv-anti-DSG3-GFP binding, flow cytometry; stronger effect = lower value | binding (percent of control), % at 10 µM | 310,000 compounds, 0.48% hits;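 active means binding more than 3 SD below its plate's average and above zero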
Target sequence (P32926 whole entry, looked up): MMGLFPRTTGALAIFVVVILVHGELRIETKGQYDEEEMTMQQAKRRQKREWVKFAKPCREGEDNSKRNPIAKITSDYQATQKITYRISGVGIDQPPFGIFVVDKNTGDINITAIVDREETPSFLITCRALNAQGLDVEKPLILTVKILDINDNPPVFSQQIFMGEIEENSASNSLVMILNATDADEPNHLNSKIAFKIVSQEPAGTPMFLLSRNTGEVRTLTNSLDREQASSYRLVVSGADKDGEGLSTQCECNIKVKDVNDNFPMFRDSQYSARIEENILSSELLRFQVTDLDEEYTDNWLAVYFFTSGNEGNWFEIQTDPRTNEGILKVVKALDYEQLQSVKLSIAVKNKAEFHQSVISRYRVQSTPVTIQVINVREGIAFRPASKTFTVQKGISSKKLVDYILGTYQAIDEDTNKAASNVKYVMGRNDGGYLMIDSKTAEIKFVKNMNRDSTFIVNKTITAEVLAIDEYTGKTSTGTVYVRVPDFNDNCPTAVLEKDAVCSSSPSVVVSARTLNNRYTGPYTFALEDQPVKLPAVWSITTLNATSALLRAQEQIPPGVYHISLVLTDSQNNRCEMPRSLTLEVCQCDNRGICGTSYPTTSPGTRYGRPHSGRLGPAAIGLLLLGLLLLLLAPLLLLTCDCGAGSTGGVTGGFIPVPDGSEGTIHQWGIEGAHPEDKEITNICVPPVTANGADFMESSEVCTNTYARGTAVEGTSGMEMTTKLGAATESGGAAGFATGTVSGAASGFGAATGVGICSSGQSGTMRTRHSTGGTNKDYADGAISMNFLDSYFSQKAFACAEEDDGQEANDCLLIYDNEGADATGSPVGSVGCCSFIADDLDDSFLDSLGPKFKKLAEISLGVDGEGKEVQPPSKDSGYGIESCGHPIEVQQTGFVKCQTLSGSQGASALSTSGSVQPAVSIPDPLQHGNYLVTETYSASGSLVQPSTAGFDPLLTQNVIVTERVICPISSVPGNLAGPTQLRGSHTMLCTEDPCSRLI
RPL19A-GFP yeast: modulators of TOR pathway RPL19A-GFP in S. cerevisiae | S. cerevisiae RPL19A-GFP strain, flow cytometry, 3 h; stronger effect = lower value | percent response vs DMSO, % at 10 µM | 330,000 compounds, 0.3% hits | AID 2025;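 active means percent response vs DMSO below 50%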;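 further: median channel GFP fluorescence of the barcoded RPL19A-GFP strain; lower means less RPL19A-GFP as with rapamycin TOR inhibition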
AGP1 TOR yeast: yeast TOR pathway AGP1-GFP modulation; S. cerevisiae AGP1-GFP multiplex flow cytometry, 3 h; GFP as percent of DMSO wells; AID 2066; GFP response vs DMSO, % at 10 µM; 320,000 compounds, 0.02% hits;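 active means GFP response relative to DMSO above a set limit, near screen average plus 3 SD, cut at about 150% in these data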;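 further: median GFP channel fluorescence of the gated AGP1 strain per well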
LAP4 cherry2: reconfirmed LAP4-GFP TOR pathway modulator in yeast. AID 2621. S. cerevisiae LAP4-GFP strain, flow cytometry GFP, 3 h. 590 compounds, 20% hits. shares compounds with LAP4 TOR yeast. GFP response vs DMSO, % at 10 µM;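 active means GFP signal as percent of the solvent control above about 150%, meaning raised reporter expression, limit read from the data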
MEP2 cherry2: second confirmation of modulators of TOR reporter MEP2-GFP in yeast; shares compounds with LAP4 TOR yeast; S. cerevisiae MEP2-GFP strain, flow cytometry GFP, 3 h; GFP response vs DMSO, % at 10 µM; 590 compounds, 10% hits; AID 2622;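 active means GFP signal above 150% of the solvent control wells, that is a rise of more than half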;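 further: median channel GFP fluorescence of all gated yeast cells per well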
RPL19A GFP CP2: reconfirmed modulator of RPL19A-GFP TOR reporter in yeast; S. cerevisiae RPL19A-GFP strain, flow cytometry GFP, 3 h; stronger effect = lower value; 100% means same as DMSO wells; shares compounds with LAP4 TOR yeast; 590 compounds, 3% hits; GFP response vs DMSO, % at 10 µM; AID 2623;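 active means under 65% GFP response relative to DMSO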;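 further: median GFP channel fluorescence per well over the all cells gate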
CIT2 GFP CP2: yeast CIT2-GFP TOR reporter modulation, second cherry pick | shares compounds with LAP4 TOR yeast | S. cerevisiae CIT2-GFP strain, flow cytometry GFP, 3 h; DMSO control wells read 100% | GFP response vs DMSO, % at 10 µM | 590 compounds, 8% hits | AID 2624;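 active means GFP response vs DMSO above about 150%, limit read from the data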;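 further: median green fluorescence per well over all gated yeast cells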
AGP1-GFP pick2: second confirmation of modulators of TOR reporter AGP1-GFP in yeast | 590 tested, under 10 active | S. cerevisiae AGP1-GFP strain, flow cytometry GFP, 3 h | percent response vs DMSO, % at 10 µM | shares compounds with LAP4 TOR yeast;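 active means over 150 percent of DMSO response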;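 further: median GFP channel fluorescence over all cells without mother daughter split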
Yeast autofluor: counter-screen for compound autofluorescence in yeast s288c cells; shares compounds with LAP4 TOR yeast; S. cerevisiae s288c, 520 nm autofluorescence, flow cytometry, 3 h; stronger effect = higher value; zero means same as solvent-only cells; fluorescence change (kMESF span) at 33 µM; 610 tested, under 10 active; AID 2757;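 active means fluorescence span over the dose series, or activity score, above about 33, limit read from the data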
TORC1 bypass gr: wildtype yeast growth loss with TORC1 bypass cells unaffected; S. cerevisiae BY4741 spot growth rating, 48-72 h; stronger effect = lower value; 120 tested, under 10 active; growth rating (0-3) at 30 µM; shares compounds with LAP4 TOR yeast;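 active means growth rating at most 1 for wild type yeast while the TORC1 bypass strain still grows fully, rated 3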
Large screens that a line does not name were inactive (follow-up assays come after a bar, where shown); [ ] = another dose, or the depositor's remark. Most compounds without a hit are left out; they make up all but 1.2% or so of the library.

C#CCOCCOCCOCCNc1nc(N2CCN(C(=O)CCCCCCCCCCNC(=O)[C@H](CCCCN)n3cc(C)nn3)CC2)nc(N2CCN(C(=O)CCCCCCCCCCNC(=O)[C@H](CCCN=C(N)N)n3cc(C[C@@H](C)CC)nn3)CC2)n1	LAP4 TOR yeast 191.5 (no result: Pemphigus Ab inh) | LAP4 cherry2 inactive | MEP2 cherry2 169.4 | RPL19A GFP CP2 inactive | CIT2 GFP CP2 inactive | AGP1-GFP pick2 inactive | Yeast autofluor inactive
N#C/C(=C\c1ccccn1)c1nc2ccccc2s1	MEP2-GFP yeast 752, LAP4 TOR yeast 634, AGP1 TOR yeast 166 (no result: CIT2-GFP yeast) | Yeast autofluor 33
CC(=O)N(/N=C/c1ccc(C)cc1)c1nc(CCl)cs1	none
COc1ccc(-n2cc(C(=O)O)c3ccccc3c2=O)cc1	none (no result: CIT2-GFP yeast)
CCC1=C2CC[C@H]3C(=O)NC(=O)[C@H]3[C@H]2[C@@]2(Cc3ccccc3)C(=NCC(=O)OC)OC(=O)N2C1=O	none
COc1ccc(NC(=O)CCC(=O)Nc2nnc(CC(C)C)s2)cc1Cl	none
Cc1ccc(F)cc1NC(=O)COC(=O)C1CC2CCCC(C1)C2=O (configuration not stated)	none (no result: MEP2-GFP yeast, LAP4 TOR yeast, CIT2-GFP yeast, RPL19A-GFP yeast, AGP1 TOR yeast)
COc1ccccc1CCC(=O)Nc1nccs1	none
CC[n+]1c(/C=C/N(C)c2ccccc2)oc2ccc(Cl)cc21	none
COc1cccc(CN(C)C[C@@H]2OCc3cnnn3CCCC(=O)N([C@@H](C)CO)C[C@H]2C)c1	none (no result: MEP2-GFP yeast, LAP4 TOR yeast, CIT2-GFP yeast, RPL19A-GFP yeast, AGP1 TOR yeast)
OCC(O)C1OC(c2ccccc2)OC(CO)C1O (configuration not stated)	none (no result: MEP2-GFP yeast, LAP4 TOR yeast, CIT2-GFP yeast, RPL19A-GFP yeast, AGP1 TOR yeast)
CCOC(=O)c1c(C)[nH]c(C)c1S(=O)(=O)N(C)CC(=O)NCc1cccc(Br)c1	MEP2-GFP yeast 877.1 | LAP4 cherry2 inactive | MEP2 cherry2 inactive | RPL19A GFP CP2 inactive | CIT2 GFP CP2 inactive | AGP1-GFP pick2 inactive
Cc1ccc(-c2c(C(=O)N/N=C/c3ccco3)nnn2-c2nonc2N)cc1	none
CC(C)CCN1C(=O)c2cccc3c(N)ccc(c23)C1=O	none
COc1ccc(N2C(=O)CSC2c2ccc(F)cc2)cc1 (configuration not stated)	none
Cc1cc(C)c2c(c1)/C(=C/C(=O)c1ccc(Br)s1)C(=O)N2	none | Yeast autofluor inactive
